Here are results for 40 compounds from PubChem BioAssay (EPA / NIEHS).

Calls of active or inactive are those of the source. How the source made its calls: active means hit-call score of the fitted dose curve at least 0.9, where 1 is the maximum; inactive means score below 0.9.

For orientation: AC50 means the concentration giving half of the maximal activity seen.

Sequence of Transcription factor Sp1 (Homo sapiens) (P08047 whole entry, looked up): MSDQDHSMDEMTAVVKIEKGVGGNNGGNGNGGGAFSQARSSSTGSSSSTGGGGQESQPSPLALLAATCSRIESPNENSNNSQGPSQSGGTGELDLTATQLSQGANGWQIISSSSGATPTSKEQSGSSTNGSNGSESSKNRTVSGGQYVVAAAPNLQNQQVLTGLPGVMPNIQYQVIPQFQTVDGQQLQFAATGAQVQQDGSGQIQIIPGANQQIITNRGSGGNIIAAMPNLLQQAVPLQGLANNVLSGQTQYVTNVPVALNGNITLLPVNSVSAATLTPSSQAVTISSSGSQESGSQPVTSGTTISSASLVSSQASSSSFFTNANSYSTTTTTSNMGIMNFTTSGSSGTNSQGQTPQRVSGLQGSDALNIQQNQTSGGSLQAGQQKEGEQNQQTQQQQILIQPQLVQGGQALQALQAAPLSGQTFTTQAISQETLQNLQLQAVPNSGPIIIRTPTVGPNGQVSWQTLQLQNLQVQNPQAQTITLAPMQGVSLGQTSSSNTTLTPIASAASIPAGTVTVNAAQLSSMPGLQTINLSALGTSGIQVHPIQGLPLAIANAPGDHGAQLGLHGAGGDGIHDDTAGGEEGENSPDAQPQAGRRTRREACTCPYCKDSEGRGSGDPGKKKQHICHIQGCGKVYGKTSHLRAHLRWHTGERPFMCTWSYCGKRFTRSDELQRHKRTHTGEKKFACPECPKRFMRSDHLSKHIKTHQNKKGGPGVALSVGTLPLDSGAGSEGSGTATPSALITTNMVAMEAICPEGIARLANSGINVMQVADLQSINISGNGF

In the experiment the target is Transcription factor Sp1 (Homo sapiens) (UniProt P08047). Put plainly: ATG_Sp1_CIS: Attagene CIS-FACTORIAL HepG2 Assay for human Specificity Protein 1 (Sp1) (AID 2282961). The settings on record: HepG2 Sp1 cis-reporter transcription, actives raise or lower the signal. The protocol:
ATG_CIS is a cell-based, multiplexed-readout assay that uses HepG2, a human liver cell line, with measurements taken at 24 hours after chemical dosing in a 24-well plate.ATG_Sp1_CIS is one of 52 assay component(s) measured or calculated from the ATG_CIS assay. It is designed to make measurements of mRNA induction, a form of inducible reporter, as detected with fluorescence intensity signals by Reverse transcription polymerase chain reaction (RT-PCR) and Capillary electrophoresis technology.Data from the assay component ATG_Sp1_CIS was analyzed into 1 assay endpoint. This assay endpoint, ATG_Sp1_CIS, was analyzed with bidirectional fitting relative to DMSO as the negative control and baseline of activity. Using a type of inducible reporter, measures of mRNA for gain or loss-of-signal activity can be used to understand the reporter gene at the transcription factor-level as they relate to the gene SP1. Furthermore, this assay endpoint can be referred to as a primary readout, because this assay has produced multiple assay endpoints where this one serves a reporter gene function. To generalize the intended target to other relatable targets, this assay endpoint is annotated to the dna binding intended target family, where the subfamily is zinc finger.
Human liver HepG2 cells are transiently transfected with multiple reporter transcription units (MRTUs) in 6-well plates using FuGene 6 reagent (Roche; 3 ml FuGene/1 mg DNA). The MRTU constructs are regulated by a cis-regulating element (promoter). […] A major difference between the CIS and TRANS system is that in CIS activities of endogenous TFs are measured, whereas the TRANS assay evaluates changes in activities of exogenous, chimeric NR-Gal4 proteins. […] At the end of 24 hour incubation, total RNA was isolated using TriZol reagent (Invitrogen). The isolated RNA is then reverse-transcribed using oligo(dT) primer and Mo-MLV reverse transcriptase (Invitrogen) with DNAse I (Ambion) treatment for 30 min. The one-tenth of the produced cDNA was amplified by PCR using Taq DNA polymerase (Invitrogen) and two reporter sequence-specific primers. The PCR products were fluorescently labeled by primer extension with 6-arboxyfluorescein (6-FAM) 5'-labeled reporter sequence-specific primer (2 min at 95 C, 20 s at 68 C and 10 min at 72 C) and these products were digested with 5U of HpaI (New England Biolabs) for 2h at 37 C. The fragments were purified using Qiaquick PCR columns (Qiagen), analyzed on an ABI 3130xL genetic analyzer (Applied Biosystems) with peak positions identified by using a set of X-rhodamine (ROX)-labeled MapMarker1000 molecular weight standards (BioVentures). The raw capillary electrophoresis data was processed using Attagraph software (Attagene).
Take `CC/C(=C\C(=N/O)C(N)=O)C(C)[N+](=O)[O-]` (stereo not given): the outcome was inactive.
As for `CC[C@H](C)C(=O)O[C@H]1C[C@@H](C)C=C2C=C[C@H](C)[C@H](CC[C@@H]3C[C@@H](O)CC(=O)O3)[C@H]21`, the compound was classed as inactive.
With `CCN(C(=O)c1cc(C)cc(OC[C@H](C)Nc2ccncc2)c1)C(C)C`, the compound was called inactive.
Consider `Oc1ccc2c(c1)-c1ccccc1C2`, for which the AC50 was 11.9 µM (active).
Regarding `CC1(C)C(=O)N(Br)C(=O)N1Br`, the result was inactive.
Regarding `CC(C)CCCCCCCOC(=O)CCCCC(=O)OCCCCCCCC(C)C`, the compound was called inactive.
With `CCOC(=O)COc1ccc2c(c1)CC(NCC(O)c1cccc(Cl)c1)CC2` (stereo not given), the compound was called inactive.
As to `Cn1c(=O)c2c(ncn2C)n(C)c1=O`, the compound was called inactive.
On the same count and under the same terms, as for `O=C(NS(=O)(=O)/C=C/c1ccccc1)c1ccc(F)cc1Cl`, the entry is “inactive”.
`O=C1OC(=O)C2C3C=CC(C3)C12` (stereo not given): the compound was called inactive.
As for `Clc1nc(Cl)c(Cl)c(Cl)c1Cl`, the outcome was inactive.
As for `COCCOCCOCCOC`, the compound was called inactive.
Consider `CCCN(C1CCN(C(=O)C2CCNCC2)CC1)[C@@H]1CCc2ccc(OC)cc2C1`, for which the AC50 is 177 µM (active).
Consider `CC(=O)OC[C@H]1O[C@@](COC(C)=O)(O[C@H]2O[C@H](COC(C)=O)[C@@H](OC(C)=O)[C@H](OC(C)=O)[C@H]2OC(C)=O)[C@@H](OC(C)=O)[C@@H]1OC(C)=O`, for which the compound was called inactive.
As to `CNCc1ccc(NC(=O)c2c[nH]c3c2C(=O)CCC3)cc1`, the outcome was inactive.
In the case of `CC(C)c1cccc(C(C)C)c1N1C(=O)c2ccc(O)cc2C1=O`, the AC50 is 74.2 µM (active).
For the compound `CCCCC(CC)COC(=O)c1ccc(C(=O)OCC(CC)CCCC)cc1` (stereo not given), the call was inactive.
Same read-out and setting: then `O=C(O)c1cccc(Oc2ccccc2)c1`, with “inactive”; and `CC(C)CCCCCCOC(=O)c1ccc(C(=O)OCCCCCCC(C)C)c(C(=O)OCCCCCCC(C)C)c1`, with “inactive”.
Still for that read-out and setting: then `O=C(OC[C@H]1O[C@@H](OC(=O)c2cc(O)c(O)c(OC(=O)c3cc(O)c(O)c(O)c3)c2)[C@H](OC(=O)c2cc(O)c(O)c(OC(=O)c3cc(O)c(O)c(O)c3)c2)[C@@H](OC(=O)c2cc(O)c(O)c(OC(=O)c3cc(O)c(O)c(O)c3)c2)[C@@H]1OC(=O)c1cc(O)c(O)c(OC(=O)c2cc(O)c(O)c(O)c2)c1)c1cc(O)c(O)c(OC(=O)c2cc(O)c(O)c(O)c2)c1`, with “inactive”; and `CCOCCO`, with “inactive”.
For the compound `CCCCCCCCCCCCc1ccccc1`, the compound was called inactive.
Same read-out and setting: then `CCCCCCCCCCCCCCCO`, with “inactive”; and `COc1ccc2sc(C(=O)Nc3nnn[nH]3)c(OC(C)C)c2c1`, with “inactive”.
For the compound `COc1cccc(-c2ccc(/C=C\CN3CCCCCC3)cc2Cl)c1`, the compound was classed as inactive.
Consider `CN(C)c1ccc(N=NS(=O)(=O)O)cc1`, for which the outcome was inactive.
As for `Cc1ccc(C)c(O)c1`, the call was inactive.
For the compound `COc1ccc(/C=C/S(=O)(=O)NC(=O)c2ccc(C)cc2Cl)cc1`, the compound was classed as inactive.
Same read-out and setting: then `Cc1c(-c2cccnc2)c2ccccc2n1CCCCC(=O)O`, with “inactive”.
Turning to `Cc1[nH]cnc1C[C@H]1CCc2c(C)c3ccccc3n2C1=O`, the compound was called inactive.
On the same count and under the same terms, then `CCNc1ccccc1`, with “inactive”.
`O=c1n(CC2CO2)c(=O)n(CC2CO2)c(=O)n1CC1CO1` (stereo not given): the half-maximal activity concentration (AC50) is 17.1 µM (active).
For the compound `CC(C)(O)c1coc(S(=O)(=O)NC(=O)Nc2c3c(cc4c2CCC4)CCC3)c1`, the outcome was inactive.
Still for that read-out and setting: as for `Cn1c(=O)cc(Oc2ccc(F)cc2F)c2cnc(NCC(C)(C)O)nc21`, the entry is “inactive”; as for `CC(C)=CCCC(C)=CC=O`, “inactive”.
As to `O=C(O)c1cc(N=Nc2ccc(S(=O)(=O)Nc3ccccn3)cc2)ccc1O`, the outcome was inactive.
Regarding `CCCCC(CC)COC(=O)CCCCCCCCC(=O)OCC(CC)CCCC` (stereo not given), the compound was called inactive.
Turning to `CC(=O)OCCC(C)C`, the call was inactive.
For the compound `CCCCCCc1ccc(O)cc1O`, the compound was called inactive.
In the case of `CC(C)CC(C)(O)C#CC(C)(O)CC(C)C` (stereo not given), the call was inactive.
